From PubChem BioAssay
Compounds with a hit are over-represented: about 11% of the library has one in this group of screens.
RORg inh: qHTS for inhibitors of ROR gamma transcriptional activity; Nuclear receptor ROR-gamma (Mus musculus), P51450; Drosophila S2 Gal4-RORgamma UAS-luciferase reporter, 20 h; Potency, µM (titrated, usually from 53.6 µM), for the others: at the highest dose activity change, negative = inhibition, most hits filed as inhibitors; 5.4% of 310,000 active; AID 2551, 2010; further: potency means the concentration at half of the fitted maximal effect; on the % scale 0 is the no-effect control and ±100 the full control effect; nearly all actives have a fitted effect of over 60% in size
Target sequence (P51450 whole entry, looked up, the tested form may be a part): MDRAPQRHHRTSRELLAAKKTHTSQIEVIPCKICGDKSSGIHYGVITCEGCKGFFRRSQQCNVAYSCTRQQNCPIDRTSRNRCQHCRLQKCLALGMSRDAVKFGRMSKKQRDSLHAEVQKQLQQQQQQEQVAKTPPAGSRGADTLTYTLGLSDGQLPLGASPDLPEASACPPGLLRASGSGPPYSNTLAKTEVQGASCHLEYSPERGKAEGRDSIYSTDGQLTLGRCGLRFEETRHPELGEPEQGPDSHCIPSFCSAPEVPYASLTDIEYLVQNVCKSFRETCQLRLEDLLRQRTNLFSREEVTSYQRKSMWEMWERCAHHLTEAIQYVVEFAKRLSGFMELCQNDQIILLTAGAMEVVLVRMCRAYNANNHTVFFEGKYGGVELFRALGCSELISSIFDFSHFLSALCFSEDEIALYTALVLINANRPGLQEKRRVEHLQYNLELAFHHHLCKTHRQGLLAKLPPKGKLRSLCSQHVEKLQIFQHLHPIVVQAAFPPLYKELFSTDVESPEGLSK
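Drosophila S2 cells stably expressing Gal4-DBD/mouse RORγ fusion under metallothionein promoter plus UAS-luciferase; compound 1 h, then 700 uM CuSO4 induction for 20 h at ambient temperature; inhibition read as reduced luminescence.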
MCF10A rereplic: A quantitative high throughput screen for small molecules that induce DNA re-replication in MCF 10a normal breast cells. MCF 10A DNA re-replication, Hoechst nuclear intensity, 48 h. 2.9% of 350,000 active. Potency, µM (doses to about 46.1 µM), inactives show at the highest dose activity, positive = re-replication, most hits filed as activators; further: potency means the concentration at half of the fitted maximal effect; % of control where 0% means no effect; nearly all actives have a fitted effect of over 50% in size
Gal4-VP16 FLuc: VP16 counterscreen qHTS for inhibitors of ROR gamma transcriptional activity; Potency, µM (highest dose often 53.6 µM), without a hit: at the top dose activity, negative = inhibition, actives largely listed as inhibitors; 3.5% of 310,000 active; Drosophila S2 Gal4-VP16 UAS-luciferase, luminescence, 20 h; AID 2546, 2010;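 further: Gal4-VP16 expression switched on by copper sulfate through the metallothionein promoter; potency means the concentration at half of the fitted maximal effect; on the % scale 0 is the no-effect control and ±100 the full control effect; nearly all actives have a fitted effect of over 50% in size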
IL-1B inflam inh: qHTS for Inhibitors of Inflammasome Signaling: IL-1-beta AlphaLISA Primary Screen; THP-1 LPS/ATP IL-1B secretion, AlphaLISA, 16 h; stronger effect = lower value; activity change, % at 57.5 µM; 4.7% of 360,000 active; AID 743279, 2014; in the data active means activity change below about -50%; inconclusive means mostly about -30% to -49%; further: on the % scale 0 is the no-effect control and ±100 the full control effect
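Secreted IL-1B measured by AlphaLISA bead assay after 16 h compound exposure of THP-1 cells; compounds (final up to 57.5 uM) added 1 h before LPS (250 ng/mL) and ATP (1.25 mM) stimulation; lower signal means less secretion.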
SW480 rereplic: A quantitative high throughput screen for small molecules that induce DNA re-replication in SW480 colon adenocarcinoma cells. 1.8% of 340,000 active. SW480 DNA re-replication, Hoechst DNA content imaging, 48 h. Potency, µM (titrated, usually from 46.1 µM), for the others: top-dose re-replication activation, hits mostly activators. AID 624297, 2012; further: potency means the concentration at half of the fitted maximal effect; % of control where 0% means no effect; nearly all actives have a fitted effect of over 55% in size
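Hoechst fluorescence of nuclei (405 nm excitation, 500-530 nm emission) measured by plate-scanning imager after 48 hr compound exposure at 37 C; re-replication scored as increased number of nuclei with elevated intensity.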
Active calls of the source: *; ? = inconclusive; . = no result shown; [ ] = dose if it differs, or a comment. Unless noted, the call rests on the fitted dose curve; in most records, active means well fitted curve in the direction sought with a large enough effect; inconclusive means small, poorly fitted or top-dose-only effect, or another doubt; inactive means no such curve, though single readings can be large; an effect the other way counts as inactive or inconclusive.

SMILES | RORg inh | MCF10A rereplic | Gal4-VP16 FLuc | IL-1B inflam inh | SW480 rereplic
O=C(Cn1nnc(-c2ccccc2Cl)n1)N/N=C/c1ccc(-c2cccc(Cl)c2)o1 | 7.1µM* | ? | 6.3µM* | -4 | 4%
Cc1nc2sc(C(c3ccco3)N3CCN(c4ccc(F)cc4)CC3)c(O)n2n1 (configuration not stated) | -13% | 1% | -21% | 21 | 5%
O=c1n(-c2ccccc2)c(=O)n2n1CC[C@H]1/C(=N\OC[C@@H](O)COCc3ccco3)[C@H]3O[C@@H]3[C@@H](O)[C@@H]12 | 0%[10 µM] | . | -3%[10 µM] | . | .
Fc1ccc(-c2cc(C(F)(F)C(F)F)[nH]n2)cc1 | 2% | ? | 13µM* | . | 19%
COc1cccc(-c2cc(-c3cccnc3)nc(N)c2C#N)c1 | 12% | ? | -10% | ? | ?
N#Cc1ccc(CS(=O)(=O)c2nc3ccccc3s2)cc1 | -30% | . | -12% | . | .
CC12C=C(/C=C/c3ccc(Br)cc3)C(C)(C1)C(c1ccc(Br)cc1)CC2=O (configuration not stated) | 0%[10 µM] | . | 11%[10 µM] | . | .
O=C(N/N=C/c1ccc([N+](=O)[O-])o1)C1CCCC1 | -38% | 10% | -28% | 36 | 26%
Cc1nc(Cl)sc1C(=O)Nc1cccc(Cl)c1 | -11%[1.91 µM] | 6% | -15% | -56* | -9%
COc1ccc(-c2cn[nH]c2-c2ccc(O)cc2O)cc1OC | -3% | 1% | -3% | 12 | 3%
Cc1c(NC(=O)c2cc3ccccc3o2)cccc1-n1cnnn1 | . | . | . | -1 | .
Clc1ccc(Cn2c(/C=C/c3ccco3)nc3ccccc32)cc1 | ? | 21µM* | ? | -94* | 16%
NC(N)=NCCC[C@@H](N)C(=O)NCC(=O)N[C@@H](CC(=O)O)C(=O)N[C@@H](Cc1c[nH]c2ccccc12)C(=O)O | 28% | . | 2% | . | .
COc1ccc(C(C[N+](=O)[O-])c2c(-c3ccccc3)cc3ccccn23)cc1OC (configuration not stated) | 8.9µM* | 21µM* | ? | -16 | ?
COC(=O)CC(c1ccc(F)cc1)n1c(C)ccc1C (configuration not stated) | -25% | 23µM* | -4% | -12 | 9%[1.84 µM]
CCc1ccc(/C=C/C(=O)c2ccc(N3CCOCC3)cc2)cc1 | 3% | ? | -12% | -89* | 14%
Cc1onc(-c2ccccc2Cl)c1C(=O)NCc1ccccc1F | 10% | 10% | 4% | 3 | 16%
C=C(NC(=O)C(=C)NC(=O)c1csc(C2=NC3c4csc(n4)C4NC(=O)c5csc(n5)C(C(C)(O)C(C)O)NC(=O)C5CSC(=N5)/C(=C/C)NC(=O)C(C(C)O)NC(=O)c5csc(n5)C3(CC2)NC(=O)C(C)NC(=O)C(=C)NC(=O)C(=C)NC(=O)C(C(C)C)NC2C=Cc3c(C(C)O)cc(nc3C2O)C(=O)OC4C)n1)C(N)=O (configuration not stated) | . | ? | . | -67* | 1.2µM*
CN(C)S(=O)(=O)c1ccc(C(=O)Nc2nnc(-c3cccs3)o2)cc1 | 0.63µM* | ? | 1.3µM* | 22 | -65%
Cc1cccc2c3c(ccc12)C1=C(C(=O)C3=O)[C@@H](C)CO1 | -1% | . | -11% | . | .
CC(C)Cn1c2c(c(=O)[nH]c1=O)C(C(F)(F)F)(C(F)(F)F)N=C(CCC1CCCCC1)N2 | ? | 16µM* | 11µM* | -6 | 2%
C=CCOC(=O)NC(CC(=Nc1ccc(OC)cc1)C(=O)OC)c1ccccc1 (configuration not stated) | 34% | . | 0% | . | .
C[C@H]1COc2cccc(N3CCC[C@@H]3CO)c2S(=O)(=O)N1 | . | . | . | 19 | .
S=C(Nc1ccc(Oc2ccc(NC(=S)NC3CCCCC3)cc2)cc1)NC1CCCCC1 | 1µM* | -5% | ? | -2 | -3%
Cc1ccc(CNC(=O)Cc2ccc(-n3c(=O)[nH]c4ccsc4c3=O)cc2)cc1 | 2% | 2.1µM* | 28% | 31 | 6.5µM*
SMILES | RORg inh | MCF10A rereplic | Gal4-VP16 FLuc | IL-1B inflam inh | SW480 rereplic
CCOC(=O)CSc1ccc2nnc(-c3cccs3)n2n1 | 21% | 14% | -5% | -52* | -15%
COC(=O)c1ccc(-n2ccnc2)cc1 | -17% | 0% | ? | -11 | 1%
COc1ccc(C2=NOC(C(=O)NCc3ccc(F)cc3)C2)cc1OC (configuration not stated) | 16% | 1.6µM* | 6% | 56 | 2.1µM*
CC(=O)Oc1ccc(C2C3=C(CC(C)(C)CC3=O)Nc3cc4c(cc32)OCCO4)cc1 (configuration not stated) | 10% | -4% | -10% | ? | 2%
CN1CCN(C(=O)c2cc3nc(-c4ccccc4)cc(-c4ccccc4)n3n2)CC1 | 12% | 13µM* | 4% | ? | ?
CCOc1ccccc1CNC(=O)c1cc2oc3ccccc3c2n1CC | 17% | 18µM* | -1% | ? | 4%
